40 molecules from PubChem BioAssay (Tox21) can be followed below.

Values joined by “and” are separate entries in the source; they are usually repeats but may differ in a detail not shown here. Identical values can stand only once. Inconclusive results are not listed. Entries that show only a call come without a potency. The source holds several records for some structures; these can differ, active in one and inactive in another. Active and inactive are the calls of the source. Calls follow the shape of the dose curve; as a rule, active = well fitted cell-killing curve with a large enough effect in the repeat runs; inconclusive = weak or mixed curves, or effect the other way; inactive = no such curve, though single readings can be large or run the other way.
Potency is read from the fitted curve at half-maximal effect.

The assay can be described thus: qHTS assay to identify small molecule antagonists of the peroxisome proliferator-activated receptor gamma (PPARg) signaling pathway - cell viability counter screen (AID 743194). Also: nearly all actives have a fitted effect of over 55% in size. The note with it: PPARg-bla HEK293H viability, CellTiter-Glo luminescence, 17 h; Potency: co-treated with 50 nM rosiglitazone unless noted; series mostly up to 62.6 µM; activity change, negative = cytotoxicity: at the top concentration. From the text:
U.S. Tox21 Program National Center for Advancing Translational Sciences [NCATS] NIH Chemical Genomics Center [NCGC] U.S. Environmental Protection Agency [EPA] National Institutes of Environmental Health Sciences [NIEHS] National Toxicology Program [NTP] U.S. Food and Drug Administration [FDA] Tox21 Assay Overview: The peroxisome proliferator-activated receptors (PPARs) are lipid-activated transcription factors of the nuclear receptor superfamily with three distinct subtypes namely PPAR alpha, PPAR delta (also called PPAR beta) and PPAR gamma (PPARg). All these subtypes heterodimerize with Retinoid X receptor (RXR) and these heterodimers regulate transcription of various genes. PPAR-gamma receptor (glitazone receptor) is involved in the regulation of glucose and lipid metabolism. To identify the compounds that activate PPAR-gamma signaling, GeneBLAzer PPAR gamma UAS-bla HEK293H cell line (Invitrogen, Carlsbad, CA, USA) containing a beta-lactamase reporter gene under the control of an Upstream Activator Sequence (UAS) was used to screen the Tox21 compound library. The cytotoxicity of the Tox21 compound library against the PPARg-bla cell line was tested in parallel by measuring the cell viability using CellTiter-Glo assay in the same wells.
Tox21 Assay Protocol Summary: PPARg-bla cells were dispensed at 3000 cells/5uL/well in 1536-well black wall/clear bottom plates using a Multidrop Combi (Thermo Fisher Scientific, Waltham, MA) dispenser. After the assay plates were incubated at 37 C and 5% CO2 for 5 h, 23 nL of compounds dissolved in DMSO, positive controls or DMSO only was transferred to the assay plate by a Pintool station (Kalypsys, San Diego, CA), followed by addition of 1ul Rosiglitazone (50 nM, final concentration in the wells). The assay plates were incubated at 37 C for 17 h, and then 1 uL of LiveBLAzerTM B/G FRET substrate was added using a Bioraptr Flying Reagent Dispenser (FRD) workstation (Beckman Coulter, Indianapolis, IN, USA). The assay plates were incubated at room temperature for 1 h and fluorescence intensity was measured by an Envision plate reader (PerkinElmer, Shelton, CT). For cell viability readout that measures cytotoxicity, 4 ul/well of CellTiter-Glo reagent was added into the assay plates using a Flying Reagent Dispenser. After 30 min incubation at room temperature, the luminescence intensity in the plates was measured using a ViewLux plate reader (PerkinElmer).
Consider `O=c1nc(O)n(Cl)c(=O)n1Cl`, for which the Potency result was “inactive”.
Consider `O=C(O)CCl`, for which the Potency entry was “inactive”.
As to `CC(Cl)(Cl)C(=O)O`, the Potency result is “inactive”.
In the case of `COP(=O)(OC)C(O)C(Cl)(Cl)Cl` (stereo not given), the Potency result was “inactive”.
For `CCCCCCn1cc[n+](C)c1`, the Potency result is “inactive”.
As to `COCC(=O)N(c1c(C)cccc1C)C(C)C(=O)OC` (stereo not given), the Potency entry was “inactive”.
For the molecule `O=P1(N(CCCl)CCCl)NCCCO1` (stereo not given), the Potency result is “inactive”.
On to `C1CCC(NC2CCCCC2)CC1`, for which the Potency result was “inactive”.
As to `Cc1cc(Cl)ccc1OCC(=O)O`, the Potency entry is “inactive”.
In the case of `O=C(O)C(Cl)(Cl)Cl`, the Potency entry is “inactive”.
For `CCCC[n+]1ccccc1C`, the Potency result was “inactive”.
As for `CCCC[n+]1ccc(C)cc1`, the Potency result is “inactive and 48.7 µM [setting not given] (active)”.
For `CNC`, the Potency result was “inactive”.
`CC[N+]1(C)CCCC1`: the Potency result is “inactive”.
For `CCC[N+]1(C)CCCC1`, the Potency result was “inactive”.
On to `CN(C)[C@@H]1C(=O)C(C(N)=O)=C(O)[C@@]2(O)C(=O)C3=C(O)c4c(O)cccc4[C@@](C)(O)[C@H]3[C@H](O)[C@@H]12`, for which the Potency entry is “inactive”.
Consider `CCC(=O)C(CC(C)N(C)C)(c1ccccc1)c1ccccc1` (stereo not given), for which the Potency result was “inactive”.
`CCNc1nc(Cl)nc(NCC)n1`: the Potency entry is “inactive”.
On the same count and under the same terms, for `C=CCOC(Cn1ccnc1)c1ccc(Cl)cc1Cl` (stereo not given) the value was “inactive”.
Consider `CCCCCC[n+]1ccccc1`, for which the Potency result was “inactive”.
Same read-out and setting: the same measure for `C[C@]12CCC(=O)C=C1CC[C@@H]1[C@@H]2CC[C@]2(C)C(=O)CC[C@@H]12`: “inactive”.
Same read-out and setting: the same measure for `CCCC[N+]1(C)CCCC1`: “inactive”; for `COP(=O)(OC)OC=C(Cl)Cl`: “inactive”.
The same measure, in the same setting: for `O=C(O)c1ccccc1O` the value was “inactive”; for `CCCCCCCCCCCC(=O)O`, “inactive”.
As to `Nc1ccc(-c2ccc(N)c(Cl)c2)cc1Cl`, the “activity change, negative = cytotoxicity” value is -33.2% [at 81.1 µM, co-treated with 50 nM rosiglitazone] (inactive).
Take `Cc1cc(Cl)ccc1N`: the Potency entry was “inactive”.
Same read-out and setting: for `CCC[N+]1(C)CCCCC1` the value was “inactive”; for `O=[N+]([O-])c1ccccc1O`, “inactive”; for `Oc1cccc2cccnc12`, “inactive”.
The same measure, in the same setting: for `C[N+](C)(C)Cc1ccccc1` the value was “inactive”; for `O=S(=O)(O)O`, “inactive”.
The same measure, in the same setting: the same measure for `OCCOc1ccccc1`: “inactive”; for `O=[N+]([O-])O`: “inactive”; for `O=C(O)COc1ccc(Cl)cc1Cl`: “inactive”.
Consider `Cc1cc(-c2ccc(N)c(C)c2)ccc1N`, for which the Potency result is “inactive”.
On to `CC(=O)[O][Hg][c]1ccccc1`, for which the Potency was 686 nM (active) and 309 nM (active) and 1.88 µM (active).
Still for that read-out and setting: the same measure for `CCn1cc[n+](C)c1C`: “inactive”; for `COc1ccc(N)cc1`: “inactive”; for `CCCCn1cc[n+](C)c1C`: “inactive”.
